These results are taken from PubChem BioAssay (Tox21).

Results filed as inconclusive are left out. Activity calls are given as the source filed them. Unless noted, calls come from the whole dose curve; as a rule, active = well fitted curve in the direction sought with a large enough effect in the repeat runs; inconclusive = weak or mixed curves; inactive = no such curve, though single readings can be large; an effect the other way counts as inactive or inconclusive.

Experiment [1] is described as follows: qHTS assay to identify small molecule antagonists of the glucocorticoid receptor (GR) signaling pathway - cell viability counter screen (AID 720693). Note: nearly all actives have a fitted effect of over 55% in size. For orientation: In qHTS, concentration-response curves come from the screen itself.
A short description of experiment [2]: qHTS assay for identifying genotoxic compounds that show differential cytotoxicity against isogenic chicken DT40 cell lines with known DNA damage response pathways - wild type cell line (AID 743012). Note: nearly all actives have a fitted effect of over 60% in size. Note: potency is the fitted concentration of half-maximal effect. A digest of the protocol: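 Wild-type DT40 cells (300/well) exposed to compounds for 40 hours at 37 C/5% CO2. Viability read by CellTiter-Glo luminescence after 30 min at room temperature.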

Experiment [3] is described as follows: qHTS assay for identifying genotoxic compounds that show differential cytotoxicity against isogenic chicken DT40 cell lines with known DNA damage response pathways - Rev3 mutant cell line (AID 743014). Note: nearly all actives have a fitted effect of over 55% in size. Note: potency is the fitted concentration of half-maximal effect.
The nature of experiment [4]: qHTS assay for identifying genotoxic compounds that show differential cytotoxicity against isogenic chicken DT40 cell lines with known DNA damage response pathways - Rad54/Ku70 mutant cell line (AID 743015). Note: nearly all actives have a fitted effect of over 60% in size. Note: potency is the fitted concentration of half-maximal effect.
For experiment [5], the target named is Androgen receptor (Homo sapiens) (UniProt P10275). Description: qHTS assay to identify small molecule antagonists of the androgen receptor (AR) signaling pathway (AID 743035; active = well fitted inhibition curve with a large enough effect in the signal ratio in the repeat runs, not every such curve was filed as active; the % refers to the signal ratio; note: potency is the fitted concentration of half-maximal effect). Put shortly: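 HEK293 cells stably carrying UAS-beta-lactamase reporter, 2,000/well, given compounds plus R1881 agonist and incubated 16 h at 37C. LiveBLAzer B/G FRET substrate then added for 2 h at room temperature before fluorescence reading.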
Chain of Androgen receptor (Homo sapiens) (P10275 whole entry, looked up): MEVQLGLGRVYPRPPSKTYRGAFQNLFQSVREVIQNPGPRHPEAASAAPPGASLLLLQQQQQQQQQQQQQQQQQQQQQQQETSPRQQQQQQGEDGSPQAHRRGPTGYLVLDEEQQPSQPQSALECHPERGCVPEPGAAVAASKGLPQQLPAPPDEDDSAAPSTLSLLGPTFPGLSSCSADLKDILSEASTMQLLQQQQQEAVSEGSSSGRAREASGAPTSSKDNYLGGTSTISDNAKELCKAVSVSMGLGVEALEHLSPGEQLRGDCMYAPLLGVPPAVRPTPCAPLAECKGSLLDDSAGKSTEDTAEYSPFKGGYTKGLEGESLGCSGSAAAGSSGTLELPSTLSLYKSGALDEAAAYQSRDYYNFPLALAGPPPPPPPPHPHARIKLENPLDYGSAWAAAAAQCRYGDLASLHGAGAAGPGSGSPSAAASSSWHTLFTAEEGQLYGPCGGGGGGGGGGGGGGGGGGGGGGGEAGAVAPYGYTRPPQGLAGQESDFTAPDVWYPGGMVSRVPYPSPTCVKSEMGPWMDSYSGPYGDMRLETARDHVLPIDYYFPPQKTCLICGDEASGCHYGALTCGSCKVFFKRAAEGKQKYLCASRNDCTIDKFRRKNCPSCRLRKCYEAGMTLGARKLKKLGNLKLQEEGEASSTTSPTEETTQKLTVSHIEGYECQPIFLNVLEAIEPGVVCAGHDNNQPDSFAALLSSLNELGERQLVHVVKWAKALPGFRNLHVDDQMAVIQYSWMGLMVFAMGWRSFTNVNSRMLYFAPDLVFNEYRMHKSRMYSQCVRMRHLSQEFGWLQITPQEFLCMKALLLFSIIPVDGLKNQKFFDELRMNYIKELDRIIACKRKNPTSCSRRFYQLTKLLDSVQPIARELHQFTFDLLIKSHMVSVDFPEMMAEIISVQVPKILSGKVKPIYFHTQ

For experiment [6] the target is unchanged. Description: qHTS assay to identify small molecule agonists of the androgen receptor (AR) signaling pathway (AID 743036; active = well fitted activation curve with a large enough effect in the signal ratio in the repeat runs, with a control signal flat, not every such curve was filed as active; the % refers to the signal ratio). Put shortly: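 Cell-based FRET reporter assay: HEK293 line with a UAS-beta-lactamase construct, compounds added in DMSO, 16 h exposure at 37C, then 2 h substrate step at room temperature and fluorescence intensity read.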
Experiment [7] shares this target. Description: qHTS assay to identify small molecule agonists of the androgen receptor (AR) signaling pathway using the MDA cell line (AID 743040; note: nearly all actives have a fitted effect of over 20% in size). Put shortly:
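Human breast carcinoma MDA-kb2 reporter cells (MMTV-luc, AR/GR elements) were treated for 16 h at 37C in 0% CO2 following a 5 h settling period. Signal was quantified by ONE-Glo luminescence.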

Experiment [8] can be described thus: qHTS assay to identify small molecule antagonists of the androgen receptor (AR) signaling pathway using the MDA cell line - cell viability counter screen (AID 743041; note: nearly all actives have a fitted effect of over 45% in size; note: potency is the fitted concentration of half-maximal effect). A digest of the protocol: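 Same-well cytotoxicity was assessed by CellTiter-Fluor in MDA-kb2 AR-luc cells after 16 h of compound treatment under R1881 agonism.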
The target of experiment [9] is Androgen receptor (Homo sapiens) (UniProt P10275). Put plainly: qHTS assay to identify small molecule antagonists of the androgen receptor (AR) signaling pathway using the MDA cell line (AID 743042; note: nearly all actives have a fitted effect of over 55% in size; note: potency is the fitted concentration of half-maximal effect). A digest of the protocol: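 MDA-kb2 breast carcinoma cells carrying MMTV-luciferase (AR/GR responsive) were co-treated with compounds and the agonist R1881 for 16 h at 37C. Inhibition read as ONE-Glo luminescence; CellTiter-Fluor fluorescence measured in parallel for cytotoxicity.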

Experiment [10] can be described thus: qHTS assay to identify small molecule antagonists of the estrogen receptor alpha (ER-alpha) signaling pathway - cell viability counter screen (AID 743074; calls by dose curve;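 note: HEK293 cells carrying ER-alpha-UAS-bla reporter stimulated with 17beta-estradiol; nearly all actives have a fitted effect of over 45% in size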).
Experiment [11] concerns the target Estrogen receptor (Homo sapiens) (UniProt P03372). Description: qHTS assay to identify small molecule agonists of the estrogen receptor alpha (ER-alpha) signaling pathway (AID 743075; calls by dose curve;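 note: HEK293 GripTite cells with ER-alpha and UAS-driven beta-lactamase reporter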).
For experiment [12] the target is unchanged. Description: qHTS assay to identify small molecule agonists of the estrogen receptor alpha (ER-alpha) signaling pathway using the BG1 cell line (AID 743079). Note: nearly all actives have a fitted effect of over 20% in size.
Experiment [13] in a line: qHTS assay to identify small molecule antagonists of the estrogen receptor alpha (ER-alpha) signaling pathway using the BG1 cell line (AID 743080; calls by dose curve;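 note: BG1 cells stimulated with 17beta-estradiol alongside compound; series mostly up to about 70 µM; nearly all actives have a fitted effect of over 25% in size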). Put shortly:
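BG1-Luc-4E2 cells (endogenous full-length ER-alpha, stable 4×ERE-luciferase) were starved 5 days in phenol-red-free medium with 10% charcoal-stripped FBS, plated 24 h, then given compound plus 17beta-estradiol for 21.5 h at 37 C; ONE-Glo luminescence read after 30 min.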

Experiment [14] in a line: qHTS assay to identify small molecule antagonists of the estrogen receptor alpha (ER-alpha) signaling pathway using the BG1 cell line - cell viability counter screen (AID 743081).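 Note: compound given together with 17beta-estradiol as the ER stimulus; series mostly up to about 70 µM; nearly all actives have a fitted effect of over 45% in size.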
The target in another experiment is Aromatase (Homo sapiens) (UniProt P11511). Description: qHTS assay to identify aromatase inhibitors (AID 743083). Note: series mostly up to about 70 µM; nearly all actives have a fitted effect of over 55% in size.
Chain of Aromatase (Homo sapiens) (P11511 whole entry, looked up): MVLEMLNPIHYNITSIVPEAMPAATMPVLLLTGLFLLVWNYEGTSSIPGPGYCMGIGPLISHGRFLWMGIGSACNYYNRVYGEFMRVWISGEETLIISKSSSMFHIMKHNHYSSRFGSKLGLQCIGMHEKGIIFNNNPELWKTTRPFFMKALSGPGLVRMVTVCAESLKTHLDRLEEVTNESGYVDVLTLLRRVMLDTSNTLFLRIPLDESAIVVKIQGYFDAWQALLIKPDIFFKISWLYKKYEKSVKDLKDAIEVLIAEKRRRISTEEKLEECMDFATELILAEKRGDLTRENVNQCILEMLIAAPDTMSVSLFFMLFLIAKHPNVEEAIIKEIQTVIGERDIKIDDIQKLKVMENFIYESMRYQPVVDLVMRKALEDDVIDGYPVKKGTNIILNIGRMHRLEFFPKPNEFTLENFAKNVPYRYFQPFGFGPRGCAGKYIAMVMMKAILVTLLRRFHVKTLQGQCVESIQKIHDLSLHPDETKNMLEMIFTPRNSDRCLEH
A short description of experiment [15]: qHTS assay to identify small molecule antagonists of the androgen receptor (AR) signaling pathway - cell viability counter screen (AID 743033; note: nearly all actives have a fitted effect of over 45% in size).
Experiment [16] in a line: qHTS assay to identify small molecule antagonists of the thyroid receptor (TR) signaling pathway - cell viability counter screen (AID 743064). Note: nearly all actives have a fitted effect of over 50% in size. Note: potency is the fitted concentration of half-maximal effect. A digest of the protocol:
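In rat pituitary GH3.TRE-Luc reporter cells co-exposed to compound and 1 nM T3 for 23.5 h, cytotoxicity was assessed with CellTiter-Fluor in the same wells, read by fluorescence.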

The nature of experiment [17]: qHTS assay to identify small molecule antagonists of the thyroid receptor (TR) signaling pathway (AID 743065). A digest of the protocol:
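GH3.TRE-Luc rat pituitary cells (two TREs driving luciferase) were dosed with compound, then stimulated with 1 nM T3 (final) for 23.5 h at 37 C. ONE-Glo luminescence was the read-out, with CellTiter-Fluor fluorescence as the cytotoxicity counter-screen.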

The subject of experiment [18] is thyroid hormone receptor (rat, GH3 cells). Put plainly: qHTS assay to identify small molecule agonists of the thyroid receptor (TR) signaling pathway (AID 743066; calls by dose curve).
Experiment [19] addresses Estrogen receptor (Homo sapiens) (UniProt P03372). Description: qHTS assay to identify small molecule antagonists of the estrogen receptor alpha (ER-alpha) signaling pathway (AID 743069; active = well fitted curve in the direction sought with a large enough effect in the signal ratio in the repeat runs, not every such curve was filed as active; the % refers to the signal ratio). A digest of the protocol: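 Reporter cells (ER-alpha-bla, HEK293 background) are conditioned overnight in stripped-serum medium (2% charcoal-stripped FBS). Compound and 17beta-estradiol exposure runs 18 hr at 37C, 5% CO2.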

Chain of Estrogen receptor (Homo sapiens) (P03372 whole entry, looked up): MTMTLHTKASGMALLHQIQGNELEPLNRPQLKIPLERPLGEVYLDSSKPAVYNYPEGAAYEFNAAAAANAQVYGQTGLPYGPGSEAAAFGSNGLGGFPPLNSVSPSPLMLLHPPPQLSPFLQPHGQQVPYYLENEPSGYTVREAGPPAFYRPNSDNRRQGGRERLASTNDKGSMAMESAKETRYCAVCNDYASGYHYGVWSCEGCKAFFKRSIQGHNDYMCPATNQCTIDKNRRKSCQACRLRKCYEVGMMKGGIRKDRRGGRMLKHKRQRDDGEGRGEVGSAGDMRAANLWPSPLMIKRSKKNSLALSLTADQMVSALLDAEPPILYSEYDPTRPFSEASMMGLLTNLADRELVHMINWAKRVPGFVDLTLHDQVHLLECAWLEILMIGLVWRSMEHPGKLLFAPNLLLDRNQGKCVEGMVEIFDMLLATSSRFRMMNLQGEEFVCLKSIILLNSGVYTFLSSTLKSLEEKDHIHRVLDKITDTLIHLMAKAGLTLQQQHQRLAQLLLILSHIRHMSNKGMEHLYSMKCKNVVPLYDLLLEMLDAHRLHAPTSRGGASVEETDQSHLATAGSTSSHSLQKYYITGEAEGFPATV

For the molecule `CC(C)CC(=O)C1C(=O)c2ccccc2C1=O`, the Potency entry in [1], in [2], in experiment [3], in experiment [4], in experiment [6] and in [7] was “inactive” throughout. The Potency result in experiment [8], in [9], in experiment [10], in experiment [11], in [12] and in experiment [13] was “inactive” throughout. The Potency entry (in experiment [14]; in the experiment with Aromatase (Homo sapiens)) was “inactive” each time. The Potency in experiment [5] is 49 µM (active).

Regarding `C[N+]1(CC2COC(c3ccccc3)(C3CCCCC3)O2)CCCCC1` (stereo unspecified), the Potency entry in experiment [1], in [15], in [10], in experiment [11], in [12] and in experiment [13] was “inactive” throughout. Further, the Potency entry (in experiment [14]; with Aromatase (Homo sapiens)) was “inactive” in each case. The Potency in experiment [2] was 2.66 µM (active); in experiment [3] it was 3.76 µM (active); in [4], 5.31 µM (active).

With `O=C1OC(=O)C2C3C=CC(C3)C12` (stereo unspecified), the Potency result in experiment [1], in experiment [2], in experiment [3], in experiment [4], in [15] and in [16] was “inactive” each time. The Potency entry (in [17]; in experiment [18]; in [10]; in [14]; with Aromatase (Homo sapiens)) was “inactive” in each case.

Consider `NC(=O)C(c1ccccc1)(c1ccccc1)[C@@H]1CCN(CCc2ccc3c(c2)CCO3)C1`, for which the Potency entry in experiment [1], in experiment [15], in experiment [19], in experiment [10], in [11] and in experiment [12] was “inactive” in each case. Further, the Potency result (in experiment [13]; in experiment [14]; with Aromatase (Homo sapiens)) was “inactive” in each case. Moreover, the Potency in [2] is 11.9 µM (active); in experiment [3] it was 18.8 µM (active); in [4], 23.7 µM (active); in experiment [16], 6.68 µM (active).

Regarding `Cc1nn(C)c(Oc2ccccc2)c1/C=N/OCc1ccc(C(=O)OC(C)(C)C)cc1`, the Potency entry in experiment [1], in [6] and in experiment [7] was “inactive” throughout. In addition, the Potency is 0.0022 µM (active) in [2]; 0.0024 µM (active) in experiment [3]; 0.123 µM (active) in [5]; 0.0077 µM (active) in [8]; 0.0024 µM (active) in [9].

On to `C[C@@H]1C[C@H]2O[C@@]3(O[C@@H]2C(C)(C)O)[C@H](O)[C@@]2(C)[C@@H]4CC[C@H]5C(C)(C)[C@@H](O[C@@H]6OC[C@@H](O)[C@H](O)[C@H]6O)CC[C@@]56C[C@@]46CC[C@]2(C)[C@@H]13`, for which the Potency entry in experiment [1], in experiment [2], in [3], in [6], in experiment [7] and in [8] was “inactive” each time. Moreover, the Potency entry in [9], in experiment [16], in experiment [18], in experiment [19], in experiment [10] and in [11] was “inactive” each time. Further, the Potency entry (in experiment [12]; in [13]; in [14]; with Aromatase (Homo sapiens)) was “inactive” each time.

In the case of `CCCCCCCCCCCCCCCCOS(=O)(=O)O`, the Potency result in experiment [1], in experiment [2], in [3], in experiment [15], in experiment [5] and in [6] was “inactive” each time. Further, the Potency entry in [7], in experiment [8], in experiment [9], in experiment [18], in [19] and in experiment [10] was “inactive” in each case. In addition, the Potency entry (in experiment [11]; in experiment [12]; in experiment [13]; in experiment [14]; with Aromatase (Homo sapiens)) was “inactive” throughout.

Consider `C[C@H]1C[C@H]2[C@@H]3CCC4=CC(=O)C=C[C@]4(C)[C@@]3(Cl)[C@@H](O)C[C@]2(C)[C@@]1(O)C(=O)CO`, for which the Potency entry in experiment [1], in [2], in experiment [3], in experiment [4], in [8] and in [16] was “inactive” each time. Moreover, the Potency entry in [17], in experiment [18], in experiment [10], in experiment [11], in experiment [12] and in experiment [14] was “inactive” throughout. For the same molecule, in the experiment with Aromatase (Homo sapiens), the Potency entry was “inactive”.

`COC(C)(C)CCO`: the Potency entry in [1], in [2], in experiment [3], in experiment [4], in [8] and in [16] was “inactive” each time. Moreover, the Potency result (in [18]; in [10]; in experiment [14]; with Aromatase (Homo sapiens)) was “inactive” in each case.

As to `CCCCCCCC#N`, the Potency entry in experiment [1], in [2], in [3], in experiment [4], in experiment [8] and in [16] was “inactive” each time. The Potency entry in experiment [17], in experiment [18] and in experiment [14] was “inactive” each time.

As to `C=C1[C@H]2CC[C@@H]3[C@H]2C(C)(C)CCC[C@]13C`, the Potency entry in experiment [1], in experiment [2], in experiment [3], in experiment [4], in experiment [8] and in experiment [18] was “inactive” each time. The Potency result in [19], in experiment [10], in experiment [11], in [12], in experiment [13] and in experiment [14] was “inactive” each time. Also, in the experiment with Aromatase (Homo sapiens), the Potency result is “inactive”.

Consider `CCCCCCCC/C=C\CCCCCCCC(=O)OCC`, for which the Potency result in experiment [1], in [2], in [3], in experiment [4], in experiment [8] and in experiment [17] was “inactive” in each case. Besides, the Potency result (in experiment [18]; in experiment [10]; in experiment [14]; in the experiment with Aromatase (Homo sapiens)) was “inactive” each time.
